Each structure is given as a SMILES string. ± gives the standard deviation of the averaged measurements.

The assay relates to AEK1 (Tb927.3.2440). The experiment in a line: percent reduction in TR-FRET probe signal relative to DMSO control; higher = stronger displacement of ATP-site probe (binding). Conditions: 1 µM; incubation time 1 h.
As for `CNc1nc(Nc2cnn([C@H]3CCN(C4COC4)C[C@@H]3F)c2Cl)ncc1C(F)(F)F`, the “percent reduction in TR-FRET probe signal” value is 9.94 ± 3.4%.
For `Cn1cnc2c(F)c(Nc3ccc(Br)cc3Cl)c(C(=O)NOCCO)cc21` [Selumetinib (AZD6244)] the value was 11.4 ± 34%; for `CC1=C(C(=O)Nc2cc3cn[nH]c3cc2F)C(c2ccc(C(F)(F)F)cc2)CC(=O)N1` (stereo not drawn), -2.47 ± 11%.

The values are drawn from the supplement of paper PMC10720658.
